Consider one compound from ChEMBL document CHEMBL1961873, “Compounds: GSK PKIS; Assays: Nanosyn kinase panel” (2012).

In assay [1] the target is Sphingosine kinase 1 (Homo sapiens) (UniProt Q9NYA1). The conditions noted are these: at 1 µM.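 Further: mean SPHK1 inhibition value reported from the GSK PKIS kinase panel screen.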
Assay [2] concerns the target T1, Sphingosine kinase 2 (Homo sapiens) (UniProt Q9NRA0).
T1 sequence (whole entry): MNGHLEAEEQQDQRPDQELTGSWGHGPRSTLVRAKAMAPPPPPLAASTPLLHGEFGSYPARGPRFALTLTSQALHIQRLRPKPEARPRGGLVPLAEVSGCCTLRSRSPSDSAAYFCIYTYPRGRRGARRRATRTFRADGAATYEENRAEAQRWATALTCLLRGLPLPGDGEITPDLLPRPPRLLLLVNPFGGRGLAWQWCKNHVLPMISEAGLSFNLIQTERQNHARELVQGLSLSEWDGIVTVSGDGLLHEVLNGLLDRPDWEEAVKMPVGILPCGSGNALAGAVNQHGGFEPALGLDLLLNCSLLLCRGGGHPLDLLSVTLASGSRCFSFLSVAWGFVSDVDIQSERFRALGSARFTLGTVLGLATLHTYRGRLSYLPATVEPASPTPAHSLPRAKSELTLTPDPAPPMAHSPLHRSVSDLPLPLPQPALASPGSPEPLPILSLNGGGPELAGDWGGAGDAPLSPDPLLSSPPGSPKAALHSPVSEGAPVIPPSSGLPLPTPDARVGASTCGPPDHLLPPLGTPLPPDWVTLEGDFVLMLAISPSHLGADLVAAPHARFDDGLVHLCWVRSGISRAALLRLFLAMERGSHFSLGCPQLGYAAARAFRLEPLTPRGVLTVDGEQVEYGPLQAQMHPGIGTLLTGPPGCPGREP
Particulars: at 0.1 µM.

Assay [3] concerns the target T1, Sphingosine kinase 2 (Homo sapiens). The conditions noted are these: at 1 µM.
Assay [4] concerns the target Casein kinase II subunit alpha (Homo sapiens) (UniProt P68400). Particulars: at 0.1 µM.
Assay [5] shares this target. Particulars: at 1 µM.
Assay [6] concerns the target T2, Inhibitor of nuclear factor kappa-B kinase subunit alpha (Homo sapiens) (UniProt O15111).
T2 sequence (whole entry): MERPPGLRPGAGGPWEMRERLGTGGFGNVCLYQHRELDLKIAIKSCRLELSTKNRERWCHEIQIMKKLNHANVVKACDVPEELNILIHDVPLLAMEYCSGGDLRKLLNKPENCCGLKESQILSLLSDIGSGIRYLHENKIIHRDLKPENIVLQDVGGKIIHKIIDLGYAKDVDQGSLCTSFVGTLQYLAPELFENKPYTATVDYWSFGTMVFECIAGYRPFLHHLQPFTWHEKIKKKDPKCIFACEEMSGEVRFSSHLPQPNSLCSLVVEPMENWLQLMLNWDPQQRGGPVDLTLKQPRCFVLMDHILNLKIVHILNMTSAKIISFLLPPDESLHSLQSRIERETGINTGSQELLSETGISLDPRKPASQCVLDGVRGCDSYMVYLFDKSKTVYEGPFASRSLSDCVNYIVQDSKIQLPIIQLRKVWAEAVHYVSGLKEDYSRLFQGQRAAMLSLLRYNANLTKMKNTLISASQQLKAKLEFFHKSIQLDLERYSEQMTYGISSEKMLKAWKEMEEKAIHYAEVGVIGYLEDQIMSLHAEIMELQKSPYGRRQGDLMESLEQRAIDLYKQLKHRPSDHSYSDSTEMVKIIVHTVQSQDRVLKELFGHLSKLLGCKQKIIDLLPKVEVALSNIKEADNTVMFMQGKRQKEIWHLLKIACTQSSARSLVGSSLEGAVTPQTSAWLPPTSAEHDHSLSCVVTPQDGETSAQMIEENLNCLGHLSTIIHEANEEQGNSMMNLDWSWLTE
The conditions noted are these: at 0.1 µM.

Assay [7] addresses T2, Inhibitor of nuclear factor kappa-B kinase subunit alpha (Homo sapiens). Particulars: at 1 µM.
The target in assay [8] is T3, Inhibitor of nuclear factor kappa-B kinase subunit beta (Homo sapiens) (UniProt O14920).
T3 sequence (whole entry): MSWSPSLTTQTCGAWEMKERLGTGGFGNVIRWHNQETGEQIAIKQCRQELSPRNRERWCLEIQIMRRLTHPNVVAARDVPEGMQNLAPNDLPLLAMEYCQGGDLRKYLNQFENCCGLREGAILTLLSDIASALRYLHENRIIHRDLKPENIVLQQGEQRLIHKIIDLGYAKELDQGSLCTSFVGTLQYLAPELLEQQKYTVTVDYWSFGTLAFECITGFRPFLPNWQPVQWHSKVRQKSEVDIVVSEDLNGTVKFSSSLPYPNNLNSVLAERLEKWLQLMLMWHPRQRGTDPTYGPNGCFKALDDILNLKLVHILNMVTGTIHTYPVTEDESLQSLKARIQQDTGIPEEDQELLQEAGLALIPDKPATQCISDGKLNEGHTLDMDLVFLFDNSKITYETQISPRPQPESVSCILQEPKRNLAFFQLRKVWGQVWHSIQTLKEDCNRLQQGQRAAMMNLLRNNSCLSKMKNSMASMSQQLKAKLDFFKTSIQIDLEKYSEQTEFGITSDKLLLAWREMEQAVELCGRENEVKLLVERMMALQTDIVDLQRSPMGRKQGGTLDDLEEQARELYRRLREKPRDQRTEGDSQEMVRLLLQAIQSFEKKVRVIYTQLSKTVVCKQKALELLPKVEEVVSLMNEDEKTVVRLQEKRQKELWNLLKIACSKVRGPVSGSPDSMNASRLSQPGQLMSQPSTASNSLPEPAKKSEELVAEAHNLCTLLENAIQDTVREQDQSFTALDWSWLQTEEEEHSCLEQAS
The conditions noted are these: at 0.1 µM.

Assay [9] has as its target T3, Inhibitor of nuclear factor kappa-B kinase subunit beta (Homo sapiens). The conditions noted are these: at 1 µM.
The target in assay [10] is T4, Inhibitor of nuclear factor kappa-B kinase subunit epsilon (Homo sapiens) (UniProt Q14164).
T4 sequence (whole entry): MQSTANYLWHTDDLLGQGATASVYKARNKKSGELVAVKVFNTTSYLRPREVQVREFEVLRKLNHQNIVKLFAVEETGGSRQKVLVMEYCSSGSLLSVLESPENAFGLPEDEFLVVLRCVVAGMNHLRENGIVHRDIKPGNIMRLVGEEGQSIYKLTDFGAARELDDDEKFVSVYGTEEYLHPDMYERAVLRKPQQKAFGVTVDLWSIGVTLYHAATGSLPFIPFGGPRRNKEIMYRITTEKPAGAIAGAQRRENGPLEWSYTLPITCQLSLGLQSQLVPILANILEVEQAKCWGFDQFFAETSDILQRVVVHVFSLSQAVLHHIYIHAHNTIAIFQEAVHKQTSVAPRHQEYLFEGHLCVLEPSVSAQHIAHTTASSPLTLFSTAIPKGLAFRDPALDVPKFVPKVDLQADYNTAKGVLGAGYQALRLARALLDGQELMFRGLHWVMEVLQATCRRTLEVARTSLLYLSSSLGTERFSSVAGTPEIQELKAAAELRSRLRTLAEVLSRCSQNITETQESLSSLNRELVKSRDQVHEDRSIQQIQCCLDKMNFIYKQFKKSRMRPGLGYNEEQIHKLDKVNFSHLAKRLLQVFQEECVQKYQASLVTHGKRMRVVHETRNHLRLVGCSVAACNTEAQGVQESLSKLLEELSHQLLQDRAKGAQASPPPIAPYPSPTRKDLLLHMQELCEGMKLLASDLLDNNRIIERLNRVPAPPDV
The conditions noted are these: at 0.1 µM.

Assay [11] concerns the target T4, Inhibitor of nuclear factor kappa-B kinase subunit epsilon (Homo sapiens). Particulars: at 1 µM.
The target in assay [12] is T5, Serine/threonine-protein kinase Nek1 (Homo sapiens) (UniProt Q96PY6).
T5 sequence (whole entry): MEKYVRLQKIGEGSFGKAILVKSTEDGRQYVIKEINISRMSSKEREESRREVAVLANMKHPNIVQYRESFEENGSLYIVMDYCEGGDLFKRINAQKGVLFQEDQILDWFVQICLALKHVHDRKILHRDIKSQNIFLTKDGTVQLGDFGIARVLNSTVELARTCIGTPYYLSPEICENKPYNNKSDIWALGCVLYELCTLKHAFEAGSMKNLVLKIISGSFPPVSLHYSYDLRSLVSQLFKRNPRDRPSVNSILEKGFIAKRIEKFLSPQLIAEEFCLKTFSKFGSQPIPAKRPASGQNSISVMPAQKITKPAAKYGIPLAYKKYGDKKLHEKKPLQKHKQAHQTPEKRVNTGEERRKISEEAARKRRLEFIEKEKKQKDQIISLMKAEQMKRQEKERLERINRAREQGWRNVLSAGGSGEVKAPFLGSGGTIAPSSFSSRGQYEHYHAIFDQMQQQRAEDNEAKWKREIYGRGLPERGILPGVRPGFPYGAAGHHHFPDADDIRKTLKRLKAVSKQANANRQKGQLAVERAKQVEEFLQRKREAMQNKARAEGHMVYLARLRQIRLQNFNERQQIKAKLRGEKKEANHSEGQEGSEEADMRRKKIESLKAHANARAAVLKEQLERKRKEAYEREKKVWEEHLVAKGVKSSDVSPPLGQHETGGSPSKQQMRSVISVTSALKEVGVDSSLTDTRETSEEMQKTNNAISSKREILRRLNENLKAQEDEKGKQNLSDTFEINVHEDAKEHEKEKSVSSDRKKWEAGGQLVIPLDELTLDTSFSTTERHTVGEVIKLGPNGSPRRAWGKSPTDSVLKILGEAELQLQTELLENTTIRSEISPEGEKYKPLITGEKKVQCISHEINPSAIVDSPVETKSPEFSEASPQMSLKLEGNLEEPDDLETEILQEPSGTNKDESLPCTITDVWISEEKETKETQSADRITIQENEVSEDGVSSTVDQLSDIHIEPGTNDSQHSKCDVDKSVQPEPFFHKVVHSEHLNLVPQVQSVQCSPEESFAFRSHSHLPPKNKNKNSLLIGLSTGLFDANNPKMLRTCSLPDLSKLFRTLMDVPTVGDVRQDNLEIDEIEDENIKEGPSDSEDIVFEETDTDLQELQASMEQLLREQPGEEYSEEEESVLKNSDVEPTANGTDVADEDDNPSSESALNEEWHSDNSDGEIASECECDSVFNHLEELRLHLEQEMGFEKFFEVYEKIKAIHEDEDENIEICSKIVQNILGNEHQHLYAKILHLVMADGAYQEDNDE
Particulars: at 0.1 µM.

For assay [13], the target named is T5, Serine/threonine-protein kinase Nek1 (Homo sapiens). The conditions noted are these: at 1 µM.
In assay [14] the target is T6, Serine/threonine-protein kinase Nek2 (Homo sapiens) (UniProt P51955).
T6 sequence (whole entry): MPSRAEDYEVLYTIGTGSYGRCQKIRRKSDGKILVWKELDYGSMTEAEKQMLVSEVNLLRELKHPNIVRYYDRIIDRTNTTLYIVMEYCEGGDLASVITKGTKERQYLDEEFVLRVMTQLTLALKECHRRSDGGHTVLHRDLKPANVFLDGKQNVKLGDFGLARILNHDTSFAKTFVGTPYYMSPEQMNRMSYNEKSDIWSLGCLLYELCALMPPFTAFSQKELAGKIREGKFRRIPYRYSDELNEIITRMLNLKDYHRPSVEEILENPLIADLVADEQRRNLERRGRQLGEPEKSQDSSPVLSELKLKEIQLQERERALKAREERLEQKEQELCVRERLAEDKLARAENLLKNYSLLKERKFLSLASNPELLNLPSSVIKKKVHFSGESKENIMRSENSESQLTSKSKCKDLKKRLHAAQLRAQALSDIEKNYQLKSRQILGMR
Particulars: at 0.1 µM.

Assay [15] concerns the target T6, Serine/threonine-protein kinase Nek2 (Homo sapiens). The conditions noted are these: at 1 µM.
Assay [16] concerns the target Serine/threonine-protein kinase Nek6 (Homo sapiens) (UniProt Q9HC98). Particulars: at 0.1 µM.
Assay [17] has the same target. Particulars: at 1 µM.
In assay [18] the target is Serine/threonine-protein kinase Nek7 (Homo sapiens) (UniProt Q8TDX7). The conditions noted are these: at 0.1 µM.
For assay [19] the target is unchanged. Particulars: at 1 µM.
In assay [20] the target is T7, Serine/threonine-protein kinase Nek9 (Homo sapiens) (UniProt Q8TD19).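 Further: reported value is the mean percent inhibition of NEK9.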
T7 sequence (whole entry): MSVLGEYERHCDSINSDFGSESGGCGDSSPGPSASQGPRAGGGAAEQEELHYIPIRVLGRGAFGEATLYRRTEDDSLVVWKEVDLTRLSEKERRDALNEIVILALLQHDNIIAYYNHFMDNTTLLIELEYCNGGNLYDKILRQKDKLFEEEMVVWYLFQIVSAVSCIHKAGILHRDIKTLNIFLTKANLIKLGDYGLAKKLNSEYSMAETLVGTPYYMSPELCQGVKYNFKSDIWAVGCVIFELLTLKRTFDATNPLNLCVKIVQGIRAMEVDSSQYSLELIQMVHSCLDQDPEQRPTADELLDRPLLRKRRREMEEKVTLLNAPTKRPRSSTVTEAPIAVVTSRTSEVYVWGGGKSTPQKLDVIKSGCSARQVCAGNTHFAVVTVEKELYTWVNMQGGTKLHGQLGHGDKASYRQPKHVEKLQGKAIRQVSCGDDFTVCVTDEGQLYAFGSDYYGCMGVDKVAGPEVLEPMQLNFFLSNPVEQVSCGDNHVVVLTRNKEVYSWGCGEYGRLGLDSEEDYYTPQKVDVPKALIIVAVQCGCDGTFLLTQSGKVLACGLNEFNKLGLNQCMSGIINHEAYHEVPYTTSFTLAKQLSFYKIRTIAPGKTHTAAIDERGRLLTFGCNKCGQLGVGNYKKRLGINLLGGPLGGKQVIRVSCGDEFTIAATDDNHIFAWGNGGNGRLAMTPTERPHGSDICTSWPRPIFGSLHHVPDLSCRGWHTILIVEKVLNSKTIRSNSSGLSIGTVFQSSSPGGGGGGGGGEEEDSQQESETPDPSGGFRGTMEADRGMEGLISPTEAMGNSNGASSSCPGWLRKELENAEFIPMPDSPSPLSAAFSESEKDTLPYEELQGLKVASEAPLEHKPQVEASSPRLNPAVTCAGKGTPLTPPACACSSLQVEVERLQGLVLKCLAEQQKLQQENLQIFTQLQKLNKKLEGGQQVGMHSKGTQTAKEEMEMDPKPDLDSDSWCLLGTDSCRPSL
Particulars: at 0.1 µM.

SMILES strings stand for the structures.

Sequence of Serine/threonine-protein kinase Nek6 (Homo sapiens) (Q9HC98 whole entry): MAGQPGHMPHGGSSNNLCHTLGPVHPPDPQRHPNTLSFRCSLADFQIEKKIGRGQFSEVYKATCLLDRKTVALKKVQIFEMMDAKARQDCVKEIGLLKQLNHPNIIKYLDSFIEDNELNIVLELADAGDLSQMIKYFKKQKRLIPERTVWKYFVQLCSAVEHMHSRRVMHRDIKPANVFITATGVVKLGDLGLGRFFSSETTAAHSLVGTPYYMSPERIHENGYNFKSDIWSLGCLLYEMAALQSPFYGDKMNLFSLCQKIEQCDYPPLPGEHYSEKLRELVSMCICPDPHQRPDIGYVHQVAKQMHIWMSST
Sequence of Casein kinase II subunit alpha (Homo sapiens) (P68400 whole entry, looked up): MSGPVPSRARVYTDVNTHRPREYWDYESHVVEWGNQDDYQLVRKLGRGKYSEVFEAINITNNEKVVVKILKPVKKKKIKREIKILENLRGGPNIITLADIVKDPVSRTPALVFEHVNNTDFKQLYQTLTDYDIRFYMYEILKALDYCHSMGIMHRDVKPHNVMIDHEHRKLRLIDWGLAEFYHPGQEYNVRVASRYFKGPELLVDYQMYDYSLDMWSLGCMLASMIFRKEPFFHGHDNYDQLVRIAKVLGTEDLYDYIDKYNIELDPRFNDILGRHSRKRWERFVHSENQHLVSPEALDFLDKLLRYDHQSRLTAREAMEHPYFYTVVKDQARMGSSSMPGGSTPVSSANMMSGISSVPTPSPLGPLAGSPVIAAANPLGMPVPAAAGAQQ
Sequence of Serine/threonine-protein kinase Nek7 (Homo sapiens) (Q8TDX7 whole entry, looked up): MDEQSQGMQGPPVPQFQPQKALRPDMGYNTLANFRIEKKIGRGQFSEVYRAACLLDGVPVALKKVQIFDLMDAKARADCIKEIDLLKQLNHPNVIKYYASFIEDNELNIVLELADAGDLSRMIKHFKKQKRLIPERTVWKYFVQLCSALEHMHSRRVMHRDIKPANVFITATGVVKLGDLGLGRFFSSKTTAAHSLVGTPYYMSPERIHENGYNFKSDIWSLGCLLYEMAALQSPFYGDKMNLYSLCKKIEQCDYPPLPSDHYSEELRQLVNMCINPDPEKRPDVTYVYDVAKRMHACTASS
Sequence of Sphingosine kinase 1 (Homo sapiens) (Q9NYA1 whole entry): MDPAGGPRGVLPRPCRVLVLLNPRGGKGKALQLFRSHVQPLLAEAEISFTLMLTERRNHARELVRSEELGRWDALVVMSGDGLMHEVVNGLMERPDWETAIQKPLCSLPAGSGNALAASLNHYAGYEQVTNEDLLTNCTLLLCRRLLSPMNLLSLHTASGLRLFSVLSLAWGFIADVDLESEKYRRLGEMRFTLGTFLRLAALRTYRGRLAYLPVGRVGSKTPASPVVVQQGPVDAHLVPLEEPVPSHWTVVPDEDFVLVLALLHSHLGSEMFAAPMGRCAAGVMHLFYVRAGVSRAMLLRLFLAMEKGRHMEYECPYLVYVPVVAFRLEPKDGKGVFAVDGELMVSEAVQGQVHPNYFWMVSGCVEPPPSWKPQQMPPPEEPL

Broadly, the inhibition is the relative decrease from the control value, in per cent. For `Cc1ccc2c(-c3ccnc(Nc4ccccc4)n3)c(-c3ccc(F)cc3)nn2n1`, the inhibition in assay [1] was 1.05%; in [2], -1.64%; in assay [3], 0%; in assay [4], 1.08%; in [5], -2.67%; in assay [6], 5%. Besides, the inhibition in assay [7] is 0.7%; in assay [8] it was 4.32%; in assay [9], 1.74%; in assay [10] it was 1.25%; in assay [11], 3.29%; in assay [12], 2.02%. Moreover, the inhibition in [13] is 2.14%; in [14] it was 4.21%; in [15], 3%; in [16], 4.02%; in assay [17] it was -0.68%; in assay [18], 2.06%. For the same compound, the inhibition was 2.94% in assay [19] and -1.05% in assay [20].
